# HP1b chromo inh: HP1-beta chromodomain-methylated histone interaction inhibition; P83916; AID 540317; AlphaScreen HP1-beta / biotin-H3K9me3 peptide binding; 390,000 compounds, 0.56% hits; Potency, µM (highest dose often 114 µM), hits mostly inhibitors; note: nearly all actives have a fitted effect of over 70% in size
#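 HP1-beta protein (50 nM final) preincubated 30 min at room temperature with biotinylated H3(1-18)K9me3 peptide (50 nM) in PBS pH 7.4, 0.01% Tween-20, then compound added for 30 min. AlphaScreen streptavidin donor/nickel chelate acceptor beads (10 ug/mL final), 30 min dark, luminescence read.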
# G9a inh: blocks human histone lysine methyltransferase G9a. Q96KQ7. G9a H3K9 monomethylation, AlphaScreen, 2 h. Potency, µM (doses to about 102 µM), most hits filed as inhibitors. 350,000 compounds, 8.8% hits; note: nearly all actives have a fitted effect of over 75% in size
#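 Using a bead-based AlphaScreen, monomethylated H3K9 product from 2 h room-temperature reactions (G9a 20 nM, peptide 500 nM, SAM 20 uM) was detected with 0.5 ug/mL rabbit anti-H3K9me1 antibody.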
# BAZ2B inh: BAZ2B (human) inhibition. 360,000 compounds, 4.4% hits. Potency, µM (series often up to 114 µM), actives largely listed as inhibitors. Q9UIF8. AlphaScreen BAZ2B-H3K14Ac peptide displacement; note: nearly all actives have a fitted effect of over 60% in size
#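 Protein-peptide AlphaScreen: BAZ2B 50 nM, b-H3K14Ac 50 nM, 1x PBS pH 7.4 + 0.01% Tween-20. Preincubation 30 min RT; cpd 30 min RT (top 110 uM); beads 20 min RT, light-protected.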
# TDP1 inh: TDP1 (human) enzyme inhibition. Q9NUW8. recombinant TDP1, AlphaScreen DNA substrate cleavage. Potency, µM (titrated, usually from 130 µM), usual class: inhibitors. 350,000 compounds, 0.28% hits; note: nearly all actives have a fitted effect of over 40% in size
#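 Tdp1 1 nM final; 15 min RT w/ cpd; substrate 15 nM, 5 min; beads 10 ug/ml, 10 min; AlphaScreen read. Neg ctrl: no enzyme.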
# JMJD2A Tudor: blocks the human JMJD2A Tudor domain; AlphaScreen JMJD2A-Tudor / H3K4me3 peptide binding; 390,000 compounds, 4.4% hits; Potency, µM (top dose mostly 114 µM), most hits filed as inhibitors; O75164; note: nearly all actives have a fitted effect of over 50% in size
# Target sequence (O75164 whole entry, looked up, the tested form may be a part): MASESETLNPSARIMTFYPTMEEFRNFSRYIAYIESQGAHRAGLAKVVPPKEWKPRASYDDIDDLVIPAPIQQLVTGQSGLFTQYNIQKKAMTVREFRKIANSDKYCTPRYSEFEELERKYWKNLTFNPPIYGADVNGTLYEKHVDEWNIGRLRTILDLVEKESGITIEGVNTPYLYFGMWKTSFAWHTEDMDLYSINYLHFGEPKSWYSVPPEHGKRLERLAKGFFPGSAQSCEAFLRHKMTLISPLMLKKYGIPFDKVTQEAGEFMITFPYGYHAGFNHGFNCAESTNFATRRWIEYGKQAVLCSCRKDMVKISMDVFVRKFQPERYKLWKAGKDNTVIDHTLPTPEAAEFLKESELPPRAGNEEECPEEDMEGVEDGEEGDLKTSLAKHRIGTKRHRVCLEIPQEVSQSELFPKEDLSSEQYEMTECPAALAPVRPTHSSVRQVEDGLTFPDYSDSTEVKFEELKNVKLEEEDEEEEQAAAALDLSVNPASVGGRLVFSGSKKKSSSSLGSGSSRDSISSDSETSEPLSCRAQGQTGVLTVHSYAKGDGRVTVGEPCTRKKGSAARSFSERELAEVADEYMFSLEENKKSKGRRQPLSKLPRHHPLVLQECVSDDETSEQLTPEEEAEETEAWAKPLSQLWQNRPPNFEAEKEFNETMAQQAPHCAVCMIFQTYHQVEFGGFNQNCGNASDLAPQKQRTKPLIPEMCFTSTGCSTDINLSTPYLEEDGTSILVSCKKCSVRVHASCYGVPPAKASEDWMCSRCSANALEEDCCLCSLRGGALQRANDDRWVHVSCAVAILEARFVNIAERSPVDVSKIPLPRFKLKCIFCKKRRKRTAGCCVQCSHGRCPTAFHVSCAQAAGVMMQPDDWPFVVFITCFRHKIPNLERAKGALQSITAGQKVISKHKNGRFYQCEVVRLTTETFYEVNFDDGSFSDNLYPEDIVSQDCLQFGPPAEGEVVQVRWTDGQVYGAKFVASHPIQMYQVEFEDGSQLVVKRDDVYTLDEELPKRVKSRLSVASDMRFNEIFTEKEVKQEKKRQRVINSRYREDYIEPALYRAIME
# Sfp inh: Sfp phosphopantetheinyl transferase inhibition; AID 1490; Biochemical Sfp PPTase activity, qHTS; Potency, µM, usual class: inhibitors; 310,000 compounds, 3.5% hits;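 note: the enzyme is Sfp with the accession as filed and its product quenches rhodamine fluorescence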
#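 Step 1, compound plus 15 nM Sfp-PPTase, 15 min, room temperature. Step 2, add rhodamine-CoA (5 uM) and BHQ-2-YbbR (12.5 uM). Step 3, read 525/598 nm fluorescence at 0 and 30 min.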
# Hits are given with their value; 0 = inactive; ? = inconclusive; - = no result shown; ! = a repeat was not active; [ ] = another dose, or the depositor's remark. Only some compounds are listed: those with a hit (about 12% of all), similar ones and a draw of the others. Calls come from the whole dose curve; as a rule, active = well fitted curve in the direction sought with a large enough effect; inconclusive = small, poorly fitted or top-dose-only effect, or another doubt; inactive = no such curve, though single readings can be large; an effect the other way counts as inactive or inconclusive.
SMILES,HP1b chromo inh,G9a inh,BAZ2B inh,TDP1 inh,JMJD2A Tudor,Sfp inh
CCc1ccc(N2C(=O)NC(=O)/C(=C\C=C\c3ccco3)C2=O)cc1,0,0,45µM,0,0,50µM
Cc1ccc(-n2c(O)c(C=NCc3ccco3)c(=O)[nH]c2=S)cc1C,0,?,?,0,0,20µM
O=[N+]([O-])c1ccccc1CNCCc1c[nH]c2ccccc12,?,-,50µM,-,22µM,0
CCN(CC)c1ccc(/C=C2/C(=O)NC(=O)N(CC3CCCO3)C2=O)cc1 (stereo unspecified),0,-,?,0,0,0
CC1=NN(c2ccccc2)C(=O)C1/C=C1\C(=O)NC(=O)N(c2cc(C)cc(C)c2)C1=O (stereo unspecified),0,?,?,0,0,0
C[C@H]1[C@@H](O)[C@@H](C)/C=C\C=CCC\C=C/C=C\C=C/C=C[C@@H](O[C@H]2O[C@@H](C)[C@@H](O)[C@@H](N)[C@@H]2O)C[C@@H]2O[C@@](O)(C[C@@H](O)[C@H]2C(=O)O)C[C@@H](O)[C@@H](O)CC[C@@H](O)C[C@@H](O)C[C@@H](O)CC(=O)O[C@H]1C,-,0[21.5 µM],-,0[21 µM],-,0
CCCCC(=O)N/N=C/c1c(O)n(-c2cccc3ccccc23)c(=O)[nH]c1=O,0,0,79µM,0,79µM,0
BrC(Br)Br,-,-,-,0,-,-
CCOC(=O)c1c(C)n(Cc2ccccc2)c2ccc(OCC(O)CN3C(=O)CNC3=O)cc12 (stereo unspecified),0,0,0,0,0,0
CCOC(=O)N(c1ccccc1)P1(=S)OCCO1,0,?,0,0,0,40µM
CC(CO)NC(=O)C1C=C2c3cccc4[nH]cc(c34)CC2N(C)C1 (stereo unspecified),-,16µM,-,0,-,0
COC(=O)C(C)Oc1ccc(Cc2ncc(C(F)(F)F)cc2Cl)cc1 (stereo unspecified),0,0[2.33 µM],0,-,0,0
O=C(OCCCCN1C(=O)c2ccccc2C1=O)c1ccc(Br)o1,0,0,0,0,0,0
CCCCC(=O)N/N=C/c1c(O)n(CCCC)c(=S)[nH]c1=O,0,0,71µM,0,0,0
CC[C@@H](CO)NC(=O)[C@H]1C=C2c3cccc4c3c(cn4C)C[C@H]2N(C)C1,-,0[12.7 µM],-,0,-,56µM
CC1(C)OC(c2ccccc2)=C/C(=C/C=C2C(=O)NC(=S)NC2=O)O1,11.2µM,10µM,10µM,0,?,39.8µM
C=CCc1cc(C=C2C(=O)NC(=O)NC2=O)cc(OC)c1OCc1ccc(C(=O)O)cc1,0,32µM,0,0,0,56µM
CCCC(=O)c1c(O)[nH]c(=O)[nH]c1=O,0,0[12.7 µM],?,0,18µM,0
c1ccc(C(OC2CCCN(CCc3ccc4c(c3)OCO4)C2)c2ccccc2)cc1 (stereo unspecified),-,-,-,0,-,?
CCC(C)C1NC(=O)C(C(C)=O)=C1O (stereo unspecified),0,0[12.7 µM],50µM,-,0,0
CN1CCN(CC#CCOc2ccc(Cl)cc2)CC1,?,11µM,40µM,-,7.9µM,?
[S]=[Sb][S][Sb]=[S],-,0[12.7 µM],-,-,-,0
N#Cc1cccc(NC(=O)c2sc3nc4c(cc3c2N)N2CCC4CC2)c1,0,0,0,0,0,-
COC(=O)Cn1cc(/C=C2\C(=O)NC(=O)N(c3ccccc3)C2=O)c2ccccc21,0,0,0,-,0,0
Nc1cccc(Cl)c1,-,-,-,0,-,-
COC(=O)N(c1ccccc1)P1(=S)OCCO1,0,0,0,0,?,5.6µM
CCOC(=O)c1c(C)n(Cc2ccc(F)cc2)c2ccc(O)cc12,0,0[12.7 µM],0,0,?,22µM
O=S(=O)(Cl)c1ccccc1,-,-,-,0,-,-
CCc1ccccc1N1C(=O)CC(=O)NC1=O,0,0,0,0,0,0
CN(C)CCN(Cc1ccccc1)c1ccnc(N(C)C)c1C#N,?,7.9µM,?,0,63µM,0
